This passage reports inhibition results from PubChem BioAssay AID435003 (Sanford-Burnham Center for Chemical Genomics, 2010).

Out of some 330,000 compounds screened, about 1,700 (0.52%) were called active. The entries come from a sample that favours actives as a whole. Values without a mark were called inactive. No stated cut-off is given here; in the data, active means inhibition above about 50%; inactive means the rest.

The nature of this experiment: lowers stimulated NF-kB reporter luminescence – cell-based, uHTS, TCR NF-kB activation inhibitor project, primary screen (AID 435003). The note with it: Jurkat, PMA/ionomycin-induced NF-kB luciferase reporter, at 4 µM, hits give high values.
With `c1ccc(-n2cccc2)c(N2CCCCC2)c1`, the inhibition was 6.35%.

`Cc1ccc(S(=O)(=O)C2(S(=O)(=O)c3ccc(C)cc3)CCCC2)cc1`: the inhibition was 59.5% (active).

As to `COc1ccc(Br)cc1/C=N/NC(=O)c1cccc(S(=O)(=O)N2CCOCC2)c1`, the inhibition is 5.13%.

For `Cc1ccc2nc(-c3ccccn3)cc(C(=O)Nc3ccc4c(c3)OCO4)c2c1`, the inhibition is 11.1%.

With `COc1ccc2[nH]c3nc(SCC(=O)NC4CC4)nnc3c2c1`, the inhibition was -17.7%.

In the case of `N#Cc1ccc(-c2ccc(Cl)cc2)nc1Oc1ccc(F)cc1`, the inhibition was -19.4%.

For `COCCNC(=O)c1ccc(Cn2c(SCC(=O)NCC3CCCO3)nc3ccc(Br)cc3c2=O)cc1` (stereo not drawn), the inhibition is 23.7%.

Turning to `COc1ccc2c(CC(=O)N3CCc4cc(OC)c(OC)cc4C3)coc2c1`, the inhibition is 15.9%.

For `Cc1ccc(-n2c(C)cc(/C=N/Nc3ccc([N+](=O)[O-])cn3)c2C)c(C)c1`, the inhibition is 15.1%.

Take `COc1ccc(N2CC(NS(=O)(=O)c3ccc4ccccc4c3)CC2=O)cc1` (stereo not drawn): the inhibition was 4%.

`COc1ccccc1N1CCN(C(=O)c2cc(=O)c3cc(C)ccc3o2)CC1`: the inhibition is 19.9%.

`C[C@@H]1NC(=O)[C@@]2(C)[C@@H](c3ccccc3)[C@H]3COc4ccccc4[C@@H]3N2C1=O`: the inhibition was 7.9%.

For the molecule `Cc1ccc(OCCNC(=O)CN2C(=O)NC3(CCCC3)C2=O)cc1`, the inhibition is 7.61%.

Regarding `Cc1nc2ccccc2nc1N/N=C/c1ccc(O)cc1O`, the inhibition is 20.4%.

Turning to `N/C(=N\c1nc2ccccc2o1)NC(=O)C(Cc1ccccc1)N1C(=O)c2ccccc2C1=O` (stereo not drawn), the inhibition is -5.81%.

Consider `COC(=O)C1=C(C(=O)OC)[C@@H]2N(C)c3ccccc3[C@@]23C[C@@H](C(=O)OC)N(C(=O)c2ccco2)C3=N1`, for which the inhibition is 18.3%.

`COc1ccc(CNC(=O)C2CCN(S(C)(=O)=O)CC2)cc1`: the inhibition is 11.1%.

In the case of `Cc1ccc2nc(-c3ccncc3)cc(C(=O)Nc3ccc(OC(F)F)cc3)c2c1`, the inhibition was 53.6% (active).

For `COc1ccc(NC(=O)C(C)N2c3cccc4cccc(c34)S2(=O)=O)c(OC)c1` (stereo not drawn), the inhibition was 21.7%.

`COc1cc2c(cc1OC)CN(C(=O)c1ccc(S(=O)(=O)N3CCCCCC3)cc1)CC2`: the inhibition was 12.2%.

For the molecule `CC(C)n1c(-c2ccncc2)n[nH]c1=S`, the inhibition was 11.1%.

`CSc1nc(N(C)NC(=O)c2cccc(C)c2)c2ccccc2n1`: the inhibition is 57.7% (active).

As to `CC1=C(C(=O)NC2CC(C)(C)Cc3c2cnn3-c2ccc(C)cc2)OCCO1` (stereo not drawn), the inhibition was 4.55%.

Consider `CCc1ccc(NC2Nc3cc(C)nn3S2)cc1` (stereo not drawn), for which the inhibition is -76.8%.

On to `CC[C@]1(O)CC2CN(CCc3c([nH]c4ccccc34)[C@@](C(=O)OC)(c3cc4c(cc3OC)N(C=O)[C@H]3[C@@](O)(C(=O)OC)[C@H](OC(C)=O)[C@]5(CC)C=CCN6CC[C@]43[C@@H]65)C2)C1` (stereo partly drawn), for which the inhibition is 71.2% (active).

Turning to `COC(=O)Cc1[nH]n(-c2nc3ccccc3s2)c(=O)c1C(C)=Nc1ccc(OC)cc1`, the inhibition was 60.8% (active).

Turning to `Oc1c(Br)cccc1/C=N/Nc1c(F)c(F)c(F)c(F)c1F`, the inhibition was 2.14%.

On to `Oc1ccc(/C=N/Nc2ccc(C(F)(F)F)cn2)cc1O`, for which the inhibition was 59.5% (active).

With `CN(C)C(CNC(=O)c1ccc(S(=O)(=O)NCc2ccco2)cc1)c1ccccc1` (stereo not drawn), the inhibition is -19.3%.

As to `O=C(O)CCCCCNc1ncnc2ccc(Br)cc12`, the inhibition is 5.8%.

For the molecule `O=[N+]([O-])c1ccccc1S(=O)(=O)Nc1cccc2cccnc12`, the inhibition was 70.3% (active).

For the molecule `Brc1ccc2ncnc(NCc3cccnc3)c2c1`, the inhibition was 28.6%.

Consider `COc1ccc(-c2c(NC(=O)c3ccco3)oc3ccc(Cl)cc3c2=O)cc1`, for which the inhibition is -5.27%.

With `CCc1ccc(NC(=O)Cn2nnc(C(=O)NCc3ccc(OC)cc3)c2N)cc1`, the inhibition was 13.8%.

Regarding `C=CCOc1cccc(C2NC(=O)c3ccccc3O2)c1` (stereo not drawn), the inhibition was 3.44%.

With `Cc1ccc(NC(=O)Cn2nnc(C(=O)NCc3ccco3)c2N)c(C)c1`, the inhibition was -3.15%.

Turning to `O=C1CC(N2CCN(C(c3ccccc3)c3ccccc3)CC2)C(=O)N1` (stereo not drawn), the inhibition is 4.97%.

In the case of `Cc1ccc(S(=O)(=O)NC2CCCCCC2)cc1`, the inhibition is -18.9%.

Turning to `O=C(CSc1nnc2c(n1)[nH]c1ccccc12)NC1CCCCC1`, the inhibition is 21.2%.

`CC(C)Oc1ccc(C(=O)NC(C)(C)CO)cc1`: the inhibition is -5.78%.

With `CCOc1ccccc1OCCCNCc1ccccc1`, the inhibition was -8.28%.

As to `O=C(Nc1ccccc1C(F)(F)F)c1cc(-c2ccc(O)cc2)on1`, the inhibition is -35.1%.

Consider `Cc1cc(C(=O)COc2ccc(Br)cc2F)c(C)n1C1CC1`, for which the inhibition was -9.16%.

For the molecule `O=[N+]([O-])/C=C1\CCCCCN1`, the inhibition is -12.2%.

In the case of `CC1(C)OC(=O)N2CCc3ccccc3C21C` (stereo not drawn), the inhibition was 11.5%.

For `O=C(NC(Nc1nc2ccc([N+](=O)[O-])cc2s1)(C(F)(F)F)C(F)(F)F)c1ccccc1`, the inhibition was 72.3% (active).

`Cc1cc(/C=N/n2cnnc2)c(C)n1-c1ccc2ncccc2c1`: the inhibition was 9.47%.

With `CCN(CC)c1ccc(/C=N/NC(=O)c2cnccn2)c(O)c1`, the inhibition was 59.3% (active).

Turning to `Cc1ccc(CN2CCN(Cc3ccc(OCCO)cc3)CC2CCO)o1` (stereo not drawn), the inhibition is 3.63%.

Regarding `COc1ccc(C(=O)COC(=O)C(O)c2ccccc2)c(OC)c1` (stereo not drawn), the inhibition is 0.0915%.

Take `O=C(c1ccc(Cl)s1)N(Cc1nnc(-c2ccccc2Cl)o1)C1CC1`: the inhibition is -18.3%.

With `Cc1cc(Cl)ccc1NC(=S)N1CCC(C(N)=O)(N2CCCCC2)CC1`, the inhibition was 5.02%.

With `COc1cc(N=Cc2c(O)[nH]c3ccccc23)cc(OC)c1OC`, the inhibition was 76.1% (active).

In the case of `COc1ccc(NC(=O)c2nc(-n3nc(C)cc3C)ccc2Cl)cc1Cl`, the inhibition was -8.27%.

`COC(=O)c1ccc(NC(=O)c2cc3c(CO)cnc(C)c3oc2=Nc2cccc(C(N)=O)c2)cc1`: the inhibition is -7.55%.

In the case of `CCC/C=C(\CCC)C(NC(=O)Cc1ccccc1)c1ccc(C(=O)OC)cc1` (stereo not drawn), the inhibition is 25.8%.

On to `O=S(=O)(c1ccc(Sc2nnc3ccccn23)nc1)N1CCOCC1`, for which the inhibition is -12%.

As for `CC1(C(=O)O)CCC(C(=O)Nc2ccc(Cl)c(Cl)c2)C1(C)C` (stereo not drawn), the inhibition is -8.65%.

For the molecule `Cc1c(NS(=O)(=O)c2cc(C(=O)NCCc3ccc(F)cc3)cc(Cl)c2Cl)c(=O)n(-c2ccccc2)n1C`, the inhibition was 13.5%.

Regarding `CSc1nc2ccc(NC(=O)c3c(F)cccc3F)cc2s1`, the inhibition was -93.5%.

On to `Cc1c(C)c2cc3c4c(oc3c(C)c2oc1=O)CCCC4`, for which the inhibition was -27.9%.

Regarding `CCOc1ccc(NC(=O)CCS(=O)(=O)c2ccc3c(c2)CCCN3C(=O)CC)cc1`, the inhibition was -12%.

In the case of `N/C(=N\OC(=O)Cc1ccccc1[N+](=O)[O-])c1ccc(Br)cc1`, the inhibition is 1.58%.

For `Cn1nccc1C(=O)NC1CCCc2c1cnn2-c1ccccc1F` (stereo not drawn), the inhibition was 62.9% (active).

For `Cc1onc(-c2ccc(Cl)cc2)c1-c1ccnn1S(=O)(=O)c1ccc(Cl)cc1`, the inhibition is 9.53%.

For the molecule `OC(CNCCc1ccc(Cl)cc1Cl)COc1ccccc1` (stereo not drawn), the inhibition is 5.89%.

Take `C=CCn1c(SCC(=O)NCC2CCCO2)nc2sc(C)c(C)c2c1=O` (stereo not drawn): the inhibition was -2.81%.

Regarding `CC(N)C12CC3CC(CC(O)(C3)C1)C2` (stereo not drawn), the inhibition was 6.68%.

For the molecule `O=C(N/N=C/c1cccc(O)c1)c1cc2c(ccc3ccccc32)o1`, the inhibition was 7.99%.

In the case of `CC(C)n1cnc2c(Nc3cccc(Cl)c3)nc(N(CCO)CCCO)nc21`, the inhibition is -12%.

For the molecule `CN=c1scc(-c2cc(OC)ccc2OC)n1/N=C/c1c(C)[nH]c2ccccc12`, the inhibition is -10.3%.

Take `O=c1cc(-c2ccccc2)[nH]c2cc(F)ccc12`: the inhibition was 61.5% (active).

Regarding `C[C@@H]1C[C@@H]2O[C@H]2/C=C\C=C\C(=O)Cc2c(Cl)c(O)cc(O)c2C(=O)O1`, the inhibition was 56% (active).

As for `Cc1cc(C(=O)NC2CCCc3c2cnn3-c2cccc(C)c2C)c(C)o1` (stereo not drawn), the inhibition was 29.7%.

In the case of `O=c1oc2ccccc2cc1-c1cn(-c2ccccc2)c(=S)[nH]1`, the inhibition is 85.2% (active).

`O=C1NC(c2cc3c(cc2Cl)OCO3)Oc2ccccc21` (stereo not drawn): the inhibition was -7.28%.

Consider `CC(=O)c1cc(-c2ccccc2)[nH]c1N1CCCC1`, for which the inhibition is 8.23%.

For the molecule `Cc1cccc(N(C)C(=O)c2cc3c(=O)[nH]c4ccc(C)cc4c3s2)c1`, the inhibition is 65.1% (active).

In the case of `CC(=NCc1ccco1)c1c(C(F)(F)F)[nH]n(-c2nc3ccccc3s2)c1=O`, the inhibition is -104%.

For `O=S(=O)(NCCc1ccc(F)cc1)c1cccc2cccnc12`, the inhibition was 2.69%.

Take `COc1ccc(CS(=O)/C(Cl)=C(/Cl)C(=O)Nc2ccc(OC)nc2)cc1` (stereo not drawn): the inhibition is 99.4% (active).

For the molecule `CCOc1ccc2[nH]c3nc(SCC(=O)NC4CCCC4)nnc3c2c1`, the inhibition was 59% (active).

For `Cc1c(Br)c([N+](=O)[O-])nn1C(C)C(=O)Nc1nccs1` (stereo not drawn), the inhibition was 22.7%.

Consider `CC(C)(C)Nc1c(-c2cccs2)nc2ccccn12`, for which the inhibition is -10.6%.

As for `CCN1C(=O)/C(=C2\SC(N3CCCCC3)=NC2=O)c2ccccc21`, the inhibition is -33.7%.

For the molecule `CC1CCCN(C(=O)CN2C(=O)c3ccccc3S2(=O)=O)C1` (stereo not drawn), the inhibition is -25%.

As to `CCNC(=S)N(CCc1c(C)[nH]c2ccc(C)cc12)Cc1ccco1`, the inhibition was -0.351%.

Consider `COc1ccc(/C=N/NC(=O)C(C)N(c2ccc(OC)cc2)S(C)(=O)=O)cc1` (stereo not drawn), for which the inhibition is 13.9%.
